From the supplement of paper PMC11417369
± gives the standard deviation of the averaged measurements. In all, about 25,000 sequences were measured (“ln(normalized median fluorescence intensity)”: median about 8.6, highest 2% from about 10 on). The full list was thinned out, with the highest values kept by preference.

test system: PfAP2-EXP AP2 domain (GST-tagged); test: gcPBM binding intensity (ln(normalized median fluorescence intensity)); higher = stronger DNA binding
Method in brief: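 An Agilent 4 × 180k array of primer-extended double-stranded 36-bp intergenic genomic probes, with negative controls, was incubated for 1 h with GST-tagged P. falciparum DNA-binding domains expressed in E. coli. Alexa488 anti-GST antibody detected bound protein, scanned at 488 nm. Binding intensity is the highest Masliner-normalised natural-log median intensity across replicate spots of either probe orientation.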

Sequence	gcPBM binding intensity (ln)
TACAAGCCCAATTCAAGTACATATATATATATATAT [XGTACX_site5569]	10.2 ± 0.44
GGAATATTAAAAAAATGTACAAAAAATAATATCCAT [XGTACX_site2596]	8.97 ± 0.36
AAAAAAAAAAAACACACACACATATATATATATATA [CACACA_site732]	10.2 ± 0.38
TTAACAGTAAAACACAGTACATATATACTTAAAACA [XGTACX_site1930]	8.59 ± 0.35
TCTTATTCAAACGTAAAACGAAGAAGAAAAAAAAAA [CACACA_negctrl_site149]	8.49 ± 0.41
AATACAAAAAAAGGTACACACATAATATATTTATTA [CACACA_site2628]	8.7 ± 0.34
CACAGATATATACATACACACATATATACACATATA [CACACA_site6323]	8.58 ± 0.38
TATATATATTTATAATGTACACATATATGTAAATAT [XGTACX_site3695]	8.51 ± 0.2
CTTAATATTCTTTAAAGTACACAAAATAAGAATATA [XGTACX_site5489]	8.87 ± 0.59
TTGTAAGAAAAACACACACACACATATATATATATA [CACACA_site795]	10.1 ± 0.23
AATAATATACCTCTTGTGCACATATTAAAAGTTCAT [GTGCAC_site9536]	8.97 ± 0.22
ATATATATATATATATGTACATATATTTATTTATTG [XGTACX_site6267]	10.2 ± 0.3
AAAATTAATTATTACAAAAATGAAAAGACATATTTT [GTGCAC_negctrl_site735]	8.23 ± 0.38
TACAAAAGCGATACGGCACACATTTCCTGTTTAAAT [CACACA_site2746]	8.74 ± 0.33
CATATACATAAACACACACACACATAAATAAATATA [CACACA_site4864]	8.68 ± 0.54
TAGCTCGTTCGGAGCACACACATATATATATATATA [CACACA_site1948]	10.3 ± 0.28
CTGAAATTAACAAAAGTGCATAAAAATAAAAAATAT [GTGCAC_site9652]	8.99 ± 0.29
ATATTATATAATAATGCATGCACCTTATTTTCATTT [TGCATGCA_site405]	10.2 ± 0.44
ATGCATATATTTATGTGTACATATATTTGTAGGGGG [XGTACX_site6063]	10.6 ± 0.19
CATATATAAATATATACACACATACATACATACATA [CACACA_site5988]	8.73 ± 0.3
TGCATATACTCAAGCACACATATATATATATATATA [CACACA_site4733]	10.2 ± 0.33
TAACATAGCAATGTTTCACACACAAGAAAAAATACA [CACACA_site8747]	8.84 ± 0.45
AAAAATGGTGTTAACACACACATATAAATAAATATA [CACACA_site6412]	8.44 ± 0.35
CATATATAATAATATTGTACATATATAATAATAATA [XGTACX_site3338]	8.4 ± 0.35

Sequence	gcPBM binding intensity (ln)
AAAAGGAACGGACACACACACATATATATATATATA [CACACA_site5894]	10.2 ± 0.49
CTTCCTTAGGAATGTACACACATATATAATATGTTG [CACACA_site461]	8.53 ± 0.4
TTCAAAATATATATTTGTACATATAGGATCTTTTTC [XGTACX_site4500]	8.41 ± 0.45
TATGCATATACACAAGCACACATATATATATATATA [CACACA_site8266]	10.1 ± 0.32
TAATATCATTTATGTAGTACTATAACAAGAACTATA [XGTACX_site3618]	8.33 ± 0.35
AAAATAATATTTAATACACACATAATTATAATATAA [CACACA_site782]	8.48 ± 0.32
AAAAAAAAAAAAGAAACACACATATATATATATATA [CACACA_site140]	10.1 ± 0.6
TAAAAAATAAAAAAAGCACACACATATATATATATA [CACACA_site8567]	10.3 ± 0.25
GGCATACACGAACACACACACACACGCACATATATA [CACACA_site6426]	8.96 ± 0.52
ATATATTTTATATGTGTGCACTATATATATATATAT	10.3 ± 0.18
AACTTATTTAAATTCACACATATATAAAATACTTAT [CACACA_site4394]	8.38 ± 0.42
TCTTAAAATATATAGGTGCAAAAAAAAAAAAAAAAA	8.31 ± 0.13
GGGGGGAGGGTGAATACACACGTAATAATCATAAAC [CACACA_site8502]	10.6 ± 0.22
CTGAATGTATATATTTGTACATATATATATATATAT [XGTACX_site5557]	10.4 ± 0.22
AAAAAAAAAATTCATTGTACATATATATATATATAT [XGTACX_site8346]	10.2 ± 0.22
TATATATATAACAGAATGCACTTTATATGTTCATAT [GTGCAC_site9880]	8.94 ± 0.14
AAAAAAAAGGAAAATAAAAATAAAAAAAAATAATAA [XGTACX_negctrl_site601]	8.53 ± 0.52
CACAAGAAAATTCACACACACACATATATATATATA [CACACA_site3880]	10.1 ± 0.27
AATTAGATTTACTGAAGTACTTAATTTATTTTATTA [XGTACX_site3407]	8.85 ± 0.34
AGGATACACGGACACACACACATATATATATATATA [CACACA_site4654]	10.2 ± 0.28
TACAAAAAAATAAATAATAAAAAAAAATATATATAA [XGTACX_negctrl_site344]	8.38 ± 0.38
AACACACACATATATATATATATATATATATATATA [GTGCAC_negctrl_site573]	10 ± 0.47
CTCAACATATACGTAACACACATATATATATATATA [CACACA_site3838]	10.2 ± 0.41
GGATACGCTTTTGTACCACTCCCCCTTTTGGGAATA [CACACA_negctrl_site1363]	8.88 ± 0.33

Sequence	gcPBM binding intensity (ln)
AAAATAAAAATAACAACACACATATACTATAATATT [CACACA_site2769]	8.7 ± 0.46
TATAATATATATTTGTGTCCACAACATTTTTAATAT [XGTACX_site2089]	8.56 ± 0.28
TGAAAAATGTAATGCTCACACATATATATATATATA [CACACA_site5213]	10.2 ± 0.32
AAACAAAAAAAATAAGCACACATATATATATATATA [CACACA_site8173]	10.1 ± 0.26
TATATAAACACGTACACACACATATAGGTATTTATA [CACACA_site7615]	8.71 ± 0.49
AAAATAATAATAGGCACACATATATATATATATATA [CACACA_site2058]	10.1 ± 0.33
ATAAAAATATTATAAGCACACATATATATATATATA [CACACA_site8781]	10.2 ± 0.34
ATATATATATATATATGTACACATATTATAAAAAAA [XGTACX_site8644]	10.2 ± 0.32
TTATATACATAAAAATGTACTTTTTATAAAATATAT [XGTACX_site8281]	8.21 ± 0.18
AATTATCAAAGTCTATACATACATACATACATACAT [GTGCAC_negctrl_site243]	8.95 ± 0.23
TTTATTATATTTTTTTGTACATATTGATGTATATAA [XGTACX_site6527]	8.59 ± 0.28
ATTATTAAAAAGATGTAAATAAATGAATATATGCTT [CACACA_negctrl_site539]	8.47 ± 0.39
AATAAAATATAAACATTATATATATATATATATATA [GTGCAC_negctrl_site58]	10.3 ± 0.38
TTATAATATAAAAATAAATAAATAAATAAATAAATA [CACACA_negctrl_site1587]	8.55 ± 0.11
AGCTCTCAAAATTATTCACACGTGTCCTGTTATATA [CACACA_site5415]	9.26 ± 0.47
TAAAAAAAAATAAAAAGTACATATATATATATATAT [XGTACX_site1155]	10.3 ± 0.46
TCAATAAATATACATACATGCATACATACATACATA [TGCATGCA_site197]	8.72 ± 0.47
AAAATTAATAAATAAACACACATATATATATATATA [CACACA_site2598]	10.1 ± 0.44
ATATATATATATATATGTACATATATACATATACAT [XGTACX_site2350]	9.99 ± 0.43
ATATTTTTTTTTTTATGTACTTATTTATAATTATTT [XGTACX_site5279]	8.67 ± 0.37
TATATATAAACATAATGTACATATAATAAGTAATAT [XGTACX_site497]	8.89 ± 0.45
AAGTAATACAACACGCACATATATATATATATATAT [GTGCAC_negctrl_site89]	10.3 ± 0.3
AAAAAAAAAATTAAAACATGCATAAATAAATATATT [TGCATGCA_site866]	8.73 ± 0.37
TATATATAAAGGTGTACACATATATATATATCTGTA [CACACA_site5311]	8.45 ± 0.17

Sequence	gcPBM binding intensity (ln)
AAAAAAATATAAATACGTACATATATATATATATAT [XGTACX_site432]	10.2 ± 0.46
CCTTGATATATATAAAGTACATATATATATATATAT [XGTACX_site4325]	10.2 ± 0.24
TCAAAGCACAGATACACACACATATATATATATATA [CACACA_site287]	10 ± 0.42
AGTGTGCTCAGCTTAGCACAAATTGGAATACCATGT [CACACA_negctrl_site367]	8.63 ± 0.4
ATATATATATATATATGTACATATATATATGTATAT [XGTACX_site3959]	10.2 ± 0.33
AAGGATCACCCACAAACACACATATATATATATATA [CACACA_site559]	10.4 ± 0.16
TAAGGAAAAAGAAAAAGTACATTATATAATAAATAG [XGTACX_site3282]	8.71 ± 0.46
CTACATAAAAAAATATGTACATATATATATATATAT [XGTACX_site667]	10 ± 0.46
ATTTTGTTTTTTTTTGCACACCATAAGGAGTGTAGG [CACACA_site1414]	8.84 ± 0.41
AATATGTCTATATTTTTTATATGGAAATATTATAAA [GTGCAC_negctrl_site700]	7.92 ± 0.39
TTAACCACTAAAAGTACACACATATATACCTATATA [CACACA_site6026]	8.45 ± 0.28
GTTATAAATGCATATACACACATACGTACATACATA [CACACA_site7655]	8.79 ± 0.23
ACTAATTACTATAAAACACACATATATTTATTTATA [CACACA_site7263]	8.51 ± 0.34
ACATTTATTTTGAATGGTACACTATTATTATGAAAT [XGTACX_site4384]	8.36 ± 0.38
ACCGGTGGAACGTTTTGTACATATATAATAATATAT [XGTACX_site2143]	8.62 ± 0.5
ATATTTGCCCAAGATAGTACATATATATATATATAT [XGTACX_site7756]	10.2 ± 0.24
CAAAATAAAAAATTCACACACATATATATATATATA [CACACA_site2088]	10.2 ± 0.38
TATAAAAAAAACGAAAAAAAAAAAAAAAATACAGGA [TGCATGCA_negctrl_site585]	8.54 ± 0.61
ATTCTTTATTATTCGCCACACACATATATATATATA [CACACA_site9009]	10.2 ± 0.28
TTGCATTGATCAAACATACACACATGGTTAATAAAA [CACACA_site2084]	8.64 ± 0.47
AAAAAAAAAAAAAATACACACATATATAAATAAATA [CACACA_site6459]	8.31 ± 0.45
TACATTTAAAAAAAAACACACATATATATATATATA [CACACA_site2535]	10.3 ± 0.33
TATATATGTTTTTATGTACACACTTTTAACCTAAGA [CACACA_site1149]	8.71 ± 0.36
ACAAATAAATATATATGTACATATATTTTTTTATTT [XGTACX_site2989]	8.56 ± 0.37
